SARS PLpro yeast – SARS-CoV PLP inhibition in yeast | S. cerevisiae expressing SARS-CoV PLpro, growth rescue | Potency, µM (doses to about 32.9 µM), inactives show at the highest dose activity, positive = growth rescue, most hits filed as activators | hit rate 0.19% among 330,000; calls by dose curve; note: 0% is about no effect; nearly all actives have a fitted effect of over 55% in size
AMA1 RON2 block – disrupts binding of P. falciparum AMA1 to RON2; AlphaScreen AMA1-biotinylated RON2 peptide binding; Potency, µM (highest dose often 58.2 µM), without a hit: at the top dose activity change, negative = inhibition, hits mostly inhibitors; hit rate 0.2% among 360,000;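 note: 0% = vehicle wells and -100% = peptide control; nearly all actives have a fitted effect of over 45% in size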
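AMA1 (3D7) with his tag at 25 nM final met compounds first, then biotinylated RON2 peptide at 25 nM; detection used donor plus acceptor beads, 10 µg/mL apiece, read by AlphaScreen after 30 min at room temperature.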
Pf growth 48h – inhibits P. falciparum growth in the first generation, 48 h. P. falciparum luciferase growth in erythrocytes, 48 h. Potency, µM (series often up to 28.7 µM), for the others: at the top dose activity change, negative = inhibition, hits mostly inhibitors. hit rate 5.9% among 310,000. AID 504832; note: % is set by controls: 0 for no effect and ±100 for the full control effect
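In quantitative HTS format, infected erythrocytes bearing luciferase-reporter parasites were treated for a single generation at 37 C. Luminescence after adding detection reagent served as the growth measure.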
NS1 function inh – blocks influenza NS1 protein function | Potency, µM (titrated, usually from 46.1 µM), without a hit: at the highest dose activity, positive = more growth | AID 2326 | hit rate 0.4% among 270,000; calls by dose curve; note: actives are rising curves; nearly all actives have a fitted effect of over 50% in size
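In this qHTS, NS1 from influenza A is expressed in budding yeast, where it slows growth. Cells are switched from glucose to 2% galactose medium (pH 6.0, -URA), treated with compound, and growth recovery is read at OD600.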
Pf growth 96h – P. falciparum growth inhibition at 96 hour, primary screen for plastid delayed-death inhibitors; P. falciparum luciferase reporter growth, 96 h; hit rate 6.9% among 320,000; Potency, µM (titrated, usually from 28.7 µM), for inactives: at the highest dose activity change, negative = inhibition, hits mostly inhibitors; AID 504834; note: % is set by controls: 0 for no effect and ±100 for the full control effect
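Luminescence readout: decreased luciferase signal marks inhibited growth of reporter-expressing P. falciparum in infected red cells (2% hematocrit, 0.05% parasitemia final), exposed to compound two generations (96 h, 37 C, 5% CO2).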
HCV inh – inhibitors of hepatitis C virus infection; Huh7.5.1 HCVcc-Cre infection, luciferase reporter, 44 h; Potency, µM (series often up to 41.8 µM), for the others: top-dose activity change, negative = inhibition, actives largely listed as inhibitors; hit rate 3.4% among 340,000; note: % is set by controls: 0 for no effect and ±100 for the full control effect
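HCVcc-Cre virus at an moi near 0.5 was added right after compound to cells cultured 4 h from seeding (1,000 cells/well). Luciferase activity was determined 44 h later, 15 min after substrate addition at RT.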
* hit, by the source's call; u = inconclusive; x = no result given; ! = not active in a repeat; [ ] = remark or other dose. Hits are enriched below; roughly 12% of the tested compounds scored in any of these assays. Unless noted, calls come from the whole dose curve; as a rule, active = well fitted curve in the direction sought with a large enough effect; inconclusive = small, poorly fitted or top-dose-only effect, or another doubt; inactive = no such curve, though single readings can be large; an effect the other way counts as inactive or inconclusive. Potency is the fitted concentration of half-maximal effect.

SMILES	SARS PLpro yeast	AMA1 RON2 block	Pf growth 48h	NS1 function inh	Pf growth 96h	HCV inh
CCOC(=O)c1c(NC(=O)CSc2nnc(-c3c[nH]c4ccccc34)n2C)sc2c1CCCC2	-13%	-5%	u	-5%	u	-2%
CCN(c1ccc2c(c1)OCO2)S(=O)(=O)c1cc2c(cc1Br)CCN2C(=O)C1CC1	x	-4%	x	x	x	u
Cc1ccc(-n2cc(CN3CCNC(=O)CC3)c(-c3ccc(F)cc3)n2)cc1	1%	-13%	u	-4%	u	-3%
CCOc1c(Cl)cc(CNCC(C)C)cc1OC	3%	-5%	x	-11%	16%	-16%
CCCN(CCC)CCNC(=O)C1CCN(Cc2nc(-c3ccc(Cl)cc3)oc2C)CC1	-1%	-11%	4.7µM*	4%	u	0.79µM*
Cc1ccc(NC(C)C(=O)N/N=C/c2ccc([N+](=O)[O-])s2)cc1 (stereo unspecified)	-12%	-17%	u	-2%	15µM*	u
CC/C(=N/Nc1cccc(C)c1)c1cnnc(SC)n1	-1%	-15%	u	3%	-101%	10µM*
CCN(CC(=O)Nc1c(F)cccc1F)C(=O)c1ccc2c(c1)S(=O)(=O)N=C1CCCCCN12	-10%	1%	47%	x	33%	u
C#CCOc1ccccc1CNC1CCN(Cc2ccccc2)CC1	-3%	7%	9.3µM*	4%	13µM*	u
Cc1ccc(C)n1-c1ccc(C(=O)/C=C/N(C)C)cc1	1%	-10%	u	x	15µM*	u
CN(C(=O)c1cccc(NC(=O)Cc2ccc(NC(=O)C3CCCN(C(=O)CCc4ccccc4)C3)cc2)c1)C1CCC1 (stereo unspecified)	x	6%	x	x	x	-7%[8.37 µM]
COc1ccc(-n2nnnc2SCC(=O)NCCc2ccc(OC)c(OC)c2)cc1	-3%	18%	-13%	-7%	5.2µM*	-18%
Cc1cc2c(cc(C(=O)NCc3cccnc3)n2Cc2ccc(Cl)cc2)o1	-1%	-5%	u	8%	10µM*	x
O=C(N/N=C/c1ccc([N+](=O)[O-])s1)C(O)c1ccccc1 (stereo unspecified)	-45%	5%	4.7µM*	-39%	2.3µM*	7.1µM*
COc1ccc(CNC(=O)COC(=O)c2n[nH]c3ccccc23)cc1OC	24%	23%	u	2%	u	10µM*
COc1cc(OC)c(NC(=O)CS(=O)(=O)Cc2nc(-c3ccc(C)cc3)oc2C)cc1Cl	10%	-7%	x	-40%	8.3µM*	u
CCCCC1=CC2=C(c3ccco3)C(=O)C(C)(OC(=O)c3ccc(OC)cc3)C(=O)C2=CN1CCCCO (stereo unspecified)	1%	-2%	u	0%	u	-31%
CC(=O)N1CCc2cc(Br)cc(S(=O)(=O)N3CCN(c4ccccn4)CC3)c21	2%	-5%	u	-12%	x	10%
Nc1c(C(=O)NCCN2CCOCC2)c2nc3ccccc3nc2n1-c1ccccc1	1%	18%	9.3µM*	2%	x	u
COc1cc(C(C(=O)NCc2ccccc2)N(C(=O)c2snc(C(N)=O)c2N)C2CCCC2)cc(OC)c1OC (stereo unspecified)	0%	-3%	13µM*	5%	4.7µM*	-18%
O=C(NCCc1ccccc1)C(=O)Nc1ccc([N+](=O)[O-])cc1	0%	-27%	25%	2%	-28%	-3%
CCOC(=O)C1CCCN(C(=O)c2ccc3c(c2)C(C)(C)CCC3(C)C)CC1 (stereo unspecified)	x	-6%	x	x	x	x
CC(C)c1ccc(NC(=O)Nc2nnc([C@@H]3C[C@H](O)[C@@H](CO)O3)s2)cc1	x	-9%	x	x	x	x
Brc1ccc(-c2csc(N3CCC(c4ccccc4)C3)n2)cc1 (stereo unspecified)	-2%	14%	31%	1%	8.3µM*	u
CCOc1ccc2nc(C)cc(Nc3ccc4c(c3)OCCO4)c2c1	2%	1%	u	-8%	2.6µM*	-29%
SMILES	SARS PLpro yeast	AMA1 RON2 block	Pf growth 48h	NS1 function inh	Pf growth 96h	HCV inh
O=S(=O)(Nc1ccc(Cc2ccncc2)cc1)c1ccc(Cl)c(Cl)c1	-14%	5%	u	-107%	u	7.9µM*
CSc1ccccc1-c1nnc(-c2ccc(C)cc2)o1	-4%	17%	155%	-40%	304%	u
CN1CCN(C(=O)CSc2nc(-c3cccs3)cc(-c3cccs3)c2C#N)CC1	0%	4%	u	-48%	2.1µM*	u
O=C1NC(c2ccccc2)=C(c2ccc3ccccc3n2)C(c2ccccc2)N1 (stereo unspecified)	-23%	-7%	12µM*	-17%	5.2µM*	u
CCn1c(SCc2nnc(-c3ccccc3)o2)nc2c1c(=O)n(C)c(=O)n2C	7%	x	9%	-4%	6.6µM*	5%
C=CCNC(=O)Cn1c(=O)c2c(ncn2CCC(C)C)n(Cc2ccccc2)c1=O	0%	-11%	u	-13%	-2%	6%
CCN1CCN(Cc2c(O)ccc3c2O/C(=C\c2ccccc2)C3=O)CC1	13%	u	u	17%	12µM*	-6%
NS(=O)(=O)c1ccc(CCNS(=O)(=O)c2ccc(Cl)nc2)cc1	1%	-9%	-11%	-1%	-8%	3%
COc1ccc(C(=O)Nc2c(N)nc(SCC(=O)Nc3ccc(NC(C)=O)cc3)[nH]c2=O)cc1	3%	-7%	10µM*	9%	2.6µM*	-7%
CC(=O)Nc1ccc(S(=O)(=O)NCC(=O)N2CCN(S(=O)(=O)c3cccs3)CC2)cc1	2%	20%	u	x	u	-1%
CC1(C(=O)N2CCC(CO)(Cc3cccc(C(F)(F)F)c3)CC2)CC1	0%	3%	21%	16%	17µM*	-19%
COC(=O)c1ccc(CNC(=O)c2ccc3c(c2)S(=O)(=O)N=C2CCCCCN23)cc1	5%	0%	-25%	x	u	-2%
COC(=O)c1ccc(NC(=O)CCCCCn2nnc3ccccc3c2=O)cc1	-3%	-6%	5.2µM*	-3%	3.3µM*	-17%
CC(C)(C)NC(=O)C(c1ccco1)N(Cc1ccc2c(c1)OCO2)C(=O)c1snc(C(N)=O)c1N (stereo unspecified)	1%	-8%	-21%	-8%	9.3µM*	-10%
COCCCn1c(SCC(=O)N2CCc3ccccc32)nnc1-c1ccco1	0%	-6%	-6%	-6%	12µM*	2%
COc1cc(SC)ccc1C(=O)Nc1cccc(S(=O)(=O)NC2=NCCCCC2)c1	-1%	-5%	u	x	u	-28%
CC1=CC(=C(C#N)C#N)C=C(C)N1CCN1CCN(C(=O)Nc2ccc(Cl)c(Cl)c2)CC1	0%	-13%	u	-3%	u	u
Clc1cccc(-c2nc(-c3ccc(-c4nn[nH]n4)cc3)no2)c1	0%	x	91%	x	59%	x
CCN1CC2=C(OC(N)=C(C#N)C2c2ccccc2)/C(=C\c2ccccc2)C1 (stereo unspecified)	-3%	-4%	10µM*	-1%	x	u

High-throughput results deposited in PubChem by National Center for Advancing Translational Sciences (NCATS).
